“And” between values parts separate entries of the source, which are not always exact repeats. Equal entries are not always repeated. Records with an inconclusive call do not appear. Some structures have more than one record in an assay (separate samples or runs), and their calls can disagree. The source made the active and inactive calls. Calls follow the shape of the dose curve; as a rule, active = well fitted curve in the direction sought with a large enough effect; inconclusive = small, poorly fitted or top-dose-only effect, or another doubt; inactive = no such curve, though single readings can be large; an effect the other way counts as inactive or inconclusive.
Legend:
[1] = MultiTox-Fluor Cytotoxicity Assay - LYMP1-002 - Live Cells (AID 955)
Procedure, shortened: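 Cytotoxicity in the human lymphoblastoid line LYMP1-002 is measured as loss of live-cell protease activity after 16 h treatment in complete culture medium. AC50 is derived from Hill-equation fits of qHTS concentration-response data.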

[2] = MultiTox-Fluor Cytotoxicity Assay - LYMP1-003 - Dead Cells (AID 961); also: nearly all actives have a fitted effect of over 70% in size
Procedure, shortened: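 LYMP1-003 human lymphoblastoid cells (2500/well) exposed to compound 16 h at 37 C in complete medium; dead-cell protease read with bis-AAF-R110 fluorescence (Ex/Em 485/520) after 60 min at room temperature. Normalized to DMSO and 15 uM tetraoctylammonium bromide; AC50 from Hill fit.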

[3] = MultiTox-Fluor Cytotoxicity Assay - LYMP1-003 - Live Cells (AID 962);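 also: cytotoxic hits lower the live-cell protease signal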
Procedure, shortened: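 Cells plated at 2500 per well and incubated 5 hr; compounds added and incubated 16 hr at 37 C; MultiTox-Fluor reagent added for 60 min at room temperature; fluorescence of liberated AFC measured at 405/510 nm.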

[4] = Cell Viability - LYMP1-003 - Assay at 24 hr (AID 963)
Procedure, shortened: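 Acute toxicity in LYMP1-003 lymphoblastoid cells: 24 hr compound treatment at 37 C, ATP measured with CellTiter-Glo after 30 min at room temperature. AC50 derived by fitting the Hill equation to qHTS titrations.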

[5] = Cell Viability - LYMP1-003 - Assay at 40 hr (AID 964); also: series mostly up to about 92 µM; nearly all actives have a fitted effect of over 60% in size
Procedure, shortened: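 This qHTS cytotoxicity screen treats human lymphoblastoid cells (LYMP1-003) with compounds for 40 hr and quantifies cellular ATP via luciferase luminescence.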

[6] = Cell Viability - LYMP2-003 (AID 965);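 also: cells exposed to compounds for 24 h before reading; nearly all actives have a fitted effect of over 50% in size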
Procedure, shortened: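 CellTiter-Glo luminescence quantified ATP loss after 24 h compound treatment of LYMP2-003 lymphoblastoid cells at 37 C. Titration series were fitted with the standard Hill equation to give AC50.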

[7] = Cell Viability - LYMP2-004 (AID 966); also: nearly all actives have a fitted effect of over 65% in size
Procedure, shortened: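 Acute toxicity is scored as a concentration-dependent drop in intracellular ATP, quantified by luciferase luminescence, in human lymphoblastoid cells exposed to compound for 24 hr. AC50 derives from Hill-equation modelling.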

[8] = Cell Viability - LYMP2-005 (AID 967); also: series mostly up to about 92 µM
Procedure, shortened: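 LYMP2-005 human lymphoblastoid cells (2500/well) were treated with compounds for 24 h at 37 C. Intracellular ATP was then measured by CellTiter-Glo luminescence after 30 min at room temperature. AC50 values came from Hill-equation fits of qHTS concentration-response data.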

[9] = target: Alpha-galactosidase (Coffea arabica) (UniProt Q42656); assay: Counterscreen for Glucocerebrosidase Inhibitors: qHTS Assay for Coffee Bean alpha-Galactosidase at pH 4.5 (AID 957); also: series mostly up to about 77 µM
Procedure, shortened: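 AC50 values derive from Hill-equation modeling of concentration-response data, normalized to no-enzyme and full-activity controls. The pH 4.5 citrate assay used 2 nM coffee bean enzyme and 80 uM fluorogenic substrate for 20 min.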

[10] = MultiTox-Fluor Cytotoxicity Assay - LYMP1-002 - Dead Cells (AID 960); also: nearly all actives have a fitted effect of over 60% in size; also: potency is read from the fitted curve at half-maximal effect
Procedure, shortened: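 Acute cytotoxicity in a human lymphoblastoid line is scored as rising dead-cell protease signal after 16 hr exposure at 37 C, measured fluorometrically (485/520).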

Measured: Potency

Sequence of Alpha-galactosidase (Coffea arabica) (Q42656 whole entry, looked up): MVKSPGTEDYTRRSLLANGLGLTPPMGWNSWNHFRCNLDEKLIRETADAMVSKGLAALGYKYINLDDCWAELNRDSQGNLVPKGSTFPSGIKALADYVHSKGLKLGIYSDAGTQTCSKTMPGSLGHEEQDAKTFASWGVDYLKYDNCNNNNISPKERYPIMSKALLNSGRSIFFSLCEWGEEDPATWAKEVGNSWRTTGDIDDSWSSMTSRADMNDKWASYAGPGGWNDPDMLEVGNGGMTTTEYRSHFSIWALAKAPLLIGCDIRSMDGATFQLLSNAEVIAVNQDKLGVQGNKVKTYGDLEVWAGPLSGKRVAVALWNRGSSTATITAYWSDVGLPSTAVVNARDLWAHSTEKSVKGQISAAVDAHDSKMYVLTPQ

CN1C[C@H](C(=O)N[C@]2(C)O[C@@]3(O)[C@@H]4CCCN4C(=O)[C@H](Cc4ccccc4)N3C2=O)C=C2c3cccc4[nH]cc(c34)C[C@H]21
not listed: [8] | [9] | [10]
inactive: all other assays above

Nc1ccccc1
not listed: [9] | [10]
inactive: all other assays above

O=C(CCCN1CCC2(CC1)C(=O)NCN2c1ccccc1)c1ccc(F)cc1
inactive: [9]

CC(C)c1cccc(C(C)C)c1O
inactive: all assays above

CN1C(C)(C)CCCC1(C)C
inactive: [9]

COc1cc(OC)c(OC)cc1C=O
not listed: [9]
inactive: all other assays above

COP(=S)(OC)Oc1ccc(SC)c(C)c1
not listed: [9]
inactive: all other assays above

C[C@]12CCC(=O)C=C1CC[C@@H]1[C@@H]2CC[C@]2(C)C(=O)CC[C@@H]12
inactive and 15.8 µM (active): [10]
inactive: all other assays above

CN1C(C(=O)Nc2ccccn2)=C(O)c2ccccc2S1(=O)=O
inactive: [9]

CCN(CC)CCOC(=O)c1ccc(N)cc1
inactive: [9]

CN1CCN(CC(=O)N2c3ccccc3C(=O)Nc3cccnc32)CC1
inactive: [9]

Reference: PubChem BioAssay (NCATS)
